# Data as given in the supplement of paper PMC10037445.
# Whole data set: some 2,900 compounds, median “NF-kB SEAP reporter activity, fold change vs agonist alone” near 0.99, cut for the highest 2% near 2.6. This is one part of a sample in which the highest values are shown more often than they occur.
# Key:
# RAW-Dual [1] = experiment: NF-kB SEAP reporter activity, fold change vs agonist alone; cytotoxicity flag (confluency mask): not cytotoxic; higher = enhanced NF-kB activity
# In short: (§1)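 After 50 nL of library stock was delivered by pin tool to RAW-Dual macrophages (50,000 cells/well, DMEM, 384-well plates), a PRR agonist was added 1 h later and the plates were kept at 37 °C, 5% CO2. Twenty hours later, IRF was read from supernatant by QuantiLuc luminescence and NF-κB by QuantiBlue absorbance at 620 nm. Reporter activity is stated as fold change over agonist-alone wells. Wells with IncuCyte confluency under 70% of agonist controls in both mask sets were counted as cytotoxic.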
# RAW-Dual [2] = experiment: NF-kB SEAP reporter activity, fold change vs agonist alone; higher = enhanced NF-kB activity; details: library stock concentration (final ~1000-fold dilution): 10 mM
# In short: as §1
# RAW-Dual [3] = experiment: NF-kB SEAP reporter activity, fold change vs agonist alone; cytotoxicity flag (confluency mask): cytotoxic (confluency <70% of control); higher = enhanced NF-kB activity
# In short: as §1
# [4] = agonist: ODN 1826 (TLR9) 0.5 ug/mL
# [5] = agonist: Pam2CSK4 (TLR2/6) 0.1 ug/mL
# [6] = agonist: Pam3CSK4 (TLR2/1) 0.1 ug/mL
# [7] = cytotoxicity flag (confluency mask): not cytotoxic, agonist: Imiquimod (TLR7) […]
# [8] = cytotoxicity flag (confluency mask): not cytotoxic, agonist: MPLA (TLR4) […]
# [9] = cytotoxicity flag (confluency mask): cytotoxic (confluency <70% of control), agonist: Imiquimod (TLR7) […]
# [10] = cytotoxicity flag (confluency mask): cytotoxic (confluency <70% of control), agonist: MPLA (TLR4) […]
structure (smiles),measurement,setting,value
C=C1CCC2C(C)(CO)C(O)CC[C@@]2(C)[C@@H]1C/C=C1/C(=O)OCC1O (stereo partly drawn) (library stock concentration (final ~1000-fold dilution): 10 mM),NF-kB SEAP reporter activity,RAW-Dual [1]; agonist: LPS (TLR4) 0.1 ug/mL,0.32
same,NF-kB SEAP reporter activity,RAW-Dual [1]; [4],0.206
same,NF-kB SEAP reporter activity,RAW-Dual [1]; [5],0.0769
same,NF-kB SEAP reporter activity,RAW-Dual [1]; [6],0.161
C=C1CCC2C(C)(CO)C(O)CC[C@@]2(C)[C@@H]1C/C=C1/C(=O)OCC1O (stereo partly drawn),NF-kB SEAP reporter activity,RAW-Dual [2]; [7],0.287
same,NF-kB SEAP reporter activity,RAW-Dual [2]; [8],0.305
COc1ccc2c(OC3CC4C(=O)NC5(C(=O)NS(=O)(=O)C6CC6)CC5/C=C\CCCCN(C)C(=O)C4C3)cc(-c3nc(C(C)C)cs3)nc2c1C (stereo not drawn),NF-kB SEAP reporter activity,RAW-Dual [2]; [8],1.03
COc1ccc2c(OC3CC4C(=O)NC5(C(=O)NS(=O)(=O)C6CC6)CC5/C=C\CCCCN(C)C(=O)C4C3)cc(-c3nc(C(C)C)cs3)nc2c1C (stereo not drawn) (library stock concentration (final ~1000-fold dilution): 10 mM),NF-kB SEAP reporter activity,RAW-Dual [1]; agonist: LPS (TLR4) 0.1 ug/mL,3.16
same,NF-kB SEAP reporter activity,RAW-Dual [1]; [4],0.926
same,NF-kB SEAP reporter activity,RAW-Dual [1]; [5],0.842
same,NF-kB SEAP reporter activity,RAW-Dual [1]; [6],0.952
CC(C)(C)OC(=O)NC1CCCCC/C=C\C2CC2(C(=O)NS(=O)(=O)C2CC2)NC(=O)C2CC(OC(=O)N3Cc4cccc(F)c4C3)CN2C1=O (stereo not drawn),NF-kB SEAP reporter activity,RAW-Dual [2]; [7],0.902
same,NF-kB SEAP reporter activity,RAW-Dual [2]; [8],1.01
Cc1cnc(C(=O)NC2CCCCC/C=C\C3CC3(C(=O)NS(=O)(=O)C3CC3)NC(=O)C3CC(Oc4nc5ccccc5c5ccccc45)CN3C2=O)cn1 (stereo not drawn) (library stock concentration (final ~1000-fold dilution): 10 mM),NF-kB SEAP reporter activity,RAW-Dual [1]; agonist: LPS (TLR4) 0.1 ug/mL,0.973
same,NF-kB SEAP reporter activity,RAW-Dual [1]; [4],1.05
same,NF-kB SEAP reporter activity,RAW-Dual [1]; [5],0.744
same,NF-kB SEAP reporter activity,RAW-Dual [1]; [6],0.617
Cc1cnc(C(=O)NC2CCCCC/C=C\C3CC3(C(=O)NS(=O)(=O)C3CC3)NC(=O)C3CC(Oc4nc5ccccc5c5ccccc45)CN3C2=O)cn1 (stereo not drawn),NF-kB SEAP reporter activity,RAW-Dual [2]; [8],0.899
CC(C)(C)OC(=O)NC1CCCCC/C=C\C2CC2(C(=O)NS(=O)(=O)C2CC2)NC(=O)C2CC(OC(=O)N3Cc4cccc(F)c4C3)CN2C1=O (stereo not drawn) (library stock concentration (final ~1000-fold dilution): 10 mM),NF-kB SEAP reporter activity,RAW-Dual [1]; agonist: LPS (TLR4) 0.1 ug/mL,1.01
same,NF-kB SEAP reporter activity,RAW-Dual [1]; [4],0.995
same,NF-kB SEAP reporter activity,RAW-Dual [1]; [5],0.808
same,NF-kB SEAP reporter activity,RAW-Dual [1]; [6],1.03
Cl.NCc1c[nH]c(=S)n1C1CCc2c(F)cc(F)cc2C1 (stereo not drawn),NF-kB SEAP reporter activity,RAW-Dual [2]; [7],1.12
same,NF-kB SEAP reporter activity,RAW-Dual [2]; [8],0.889
Cl.NCc1c[nH]c(=S)n1C1CCc2c(F)cc(F)cc2C1 (stereo not drawn) (library stock concentration (final ~1000-fold dilution): 10 mM),NF-kB SEAP reporter activity,RAW-Dual [1]; agonist: LPS (TLR4) 0.1 ug/mL,0.779
same,NF-kB SEAP reporter activity,RAW-Dual [1]; [4],0.895
same,NF-kB SEAP reporter activity,RAW-Dual [1]; [5],0.82
same,NF-kB SEAP reporter activity,RAW-Dual [1]; [6],0.904
COS(=O)(=O)[O-].COc1cccc2c1nc1ccccc1[n+]2C (library stock concentration (final ~1000-fold dilution): 10 mM),NF-kB SEAP reporter activity,RAW-Dual [3]; agonist: LPS (TLR4) 0.1 ug/mL,0.473
same,NF-kB SEAP reporter activity,RAW-Dual [3]; [4],0.781
same,NF-kB SEAP reporter activity,RAW-Dual [3]; [5],0.271
same,NF-kB SEAP reporter activity,RAW-Dual [3]; [6],0.272
COc1cc(NS(C)(=O)=O)ccc1Nc1c2ccccc2nc2ccccc12.Cl (library stock concentration (final ~1000-fold dilution): 10 mM),NF-kB SEAP reporter activity,RAW-Dual [3]; agonist: LPS (TLR4) 0.1 ug/mL,2.6
same,NF-kB SEAP reporter activity,RAW-Dual [3]; [4],0.68
same,NF-kB SEAP reporter activity,RAW-Dual [3]; [5],1.05
same,NF-kB SEAP reporter activity,RAW-Dual [3]; [6],0.776
COC(=O)c1sccc1S(=O)(=O)Nc1ccc(Nc2ccccc2)cc1OC,NF-kB SEAP reporter activity,RAW-Dual [2]; [7],1.07
same,NF-kB SEAP reporter activity,RAW-Dual [2]; [8],1.11
COC(=O)c1sccc1S(=O)(=O)Nc1ccc(Nc2ccccc2)cc1OC (library stock concentration (final ~1000-fold dilution): 10 mM),NF-kB SEAP reporter activity,RAW-Dual [1]; agonist: LPS (TLR4) 0.1 ug/mL,1.72
same,NF-kB SEAP reporter activity,RAW-Dual [1]; [4],0.911
same,NF-kB SEAP reporter activity,RAW-Dual [1]; [5],0.821
same,NF-kB SEAP reporter activity,RAW-Dual [1]; [6],0.872
COc1cc(NS(C)(=O)=O)ccc1Nc1c2ccccc2nc2ccccc12.Cl,NF-kB SEAP reporter activity,RAW-Dual [2]; [9],2.58
same,NF-kB SEAP reporter activity,RAW-Dual [2]; [10],2.51
COS(=O)(=O)[O-].COc1cccc2c1nc1ccccc1[n+]2C,NF-kB SEAP reporter activity,RAW-Dual [2]; [9],0.838
same,NF-kB SEAP reporter activity,RAW-Dual [2]; [10],0.899
CC1(C)OC(=O)C=CC2(C)C1CC(=O)C1(C)C2CCC2(C)C(c3ccoc3)OC(=O)C3OC321 (stereo not drawn),NF-kB SEAP reporter activity,RAW-Dual [2]; [7],0.98
same,NF-kB SEAP reporter activity,RAW-Dual [2]; [8],1.03
